About 79,000 compounds went through this panel and 15% of them were active in at least one assay; those are over-represented in the sample as a whole. A number with no mark means an inactive call. Activity calls are given as the source filed them. Cut-off read from the data, not from the text of the source: active = growth inhibition above about 70%; inactive = the rest.
How the values were obtained:
[1] = NCI Yeast Anticancer Drug Screen. Data for the rad50 strain (AID 155);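 note: 0% = growth of vehicle-only cultures of the same strain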; conditions: S. cerevisiae rad50 strain growth inhibition; at 50.0 µM; stronger effect = higher value
Summary of the method: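 Vehicle-treated cultures provide the reference for the growth inhibition reported for compound-exposed, repair-deficient yeast.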

[2] = NCI Yeast Anticancer Drug Screen. Data for the mec2-1 strain (AID 157); conditions: S. cerevisiae mec2-1 strain, at 50.0 µM, stronger effect = higher value
Summary of the method: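 Growth inhibition is read against vehicle-treated controls after compound exposure of the mec2-1 yeast strain, which is defective in DNA damage repair or cell cycle control.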

[3] = NCI Yeast Anticancer Drug Screen. Data for the sgs1 mgt1 strain (AID 161);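 note: 0% = growth of cultures given vehicle only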; conditions: S. cerevisiae sgs1 mgt1 strain, at 50.0 µM, stronger effect = higher value
Summary of the method: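 Growth of a repair-deficient yeast mutant was monitored after compound treatment and expressed as inhibition relative to vehicle-treated cultures.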

[4] = NCI Yeast Anticancer Drug Screen. Data for the cln2 rad14 strain (AID 165);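 note: 0% = growth equal to vehicle treated cultures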; conditions: S. cerevisiae cln2 rad14 strain, at 50.0 µM, stronger effect = higher value
Summary of the method: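 Growth inhibition, relative to vehicle-treated controls, is the read-out. The test organism is a yeast strain with defined genetic alterations, cln2 rad14.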

[5] = NCI Yeast Anticancer Drug Screen. Data for the bub3 strain (AID 167); conditions: S. cerevisiae bub3 mutant strain, at 50.0 µM, stronger effect = higher value
Summary of the method: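 Mutant yeast screening strain plus compound; vehicle-treated cultures serve as the 0% inhibition reference.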

[6] = NCI Yeast Anticancer Drug Screen. Data for the mlh1 rad18 strain (AID 175); conditions: S. cerevisiae mlh1 rad18 strain growth inhibition; at 50.0 µM; stronger effect = higher value
Summary of the method: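 Cells of a genetically altered yeast strain, deficient in DNA damage repair, were treated with compound. Their growth was then compared with that of vehicle-treated cultures to give inhibition.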

Structure (SMILES) | growth inhibition [1] | growth inhibition [2] | growth inhibition [3] | growth inhibition [4] | growth inhibition [5] | growth inhibition [6]
CCCCCO[Si](OCCCCC)(OCCCCC)OCCCCC | 3.8% | -9.3% | 29.4% | -4.4% | 1.55% | 10.9%
CCc1nc(=S)c2cnn(-c3ccccc3)c2[nH]1 | 16.4% | 1.1% | 11.2% | -33.5% | 8.05% | 23.6%
CCC(=O)c1cc(-c2cc(C(=O)CC)[nH]n2)n[nH]1 | -27.5% | 3.95% | -5.7% | -18.4% | 2.15% | 3.85%
Cn1c[n+](-c2ccccc2)c([S-])n1 | -0.05% | 5.05% | 5.15% | -22.5% | -24.9% | -7.4%
NC(=O)c1nnsc1NC=O | 15.2% | 7.95% | -40.7% | -0.2% | -26.1% | -29.8%
Brc1ccc(/C(=N/Nc2ccccc2)Oc2ccccc2)cc1 | 17.6% | 1.8% | 16.1% | 25.3% | 14.8% | 19.6%
Cc1cc(C)c2c(c1)Nc1ccccc1P2c1ccccc1 (stereo not drawn) | 11.2% | 14.2% | 48.2% | 31.1% | 44.6% | 53.6%
CCOC1=C([N+](=O)[O-])C(c2ccccc2)NC1=O (stereo not drawn) | 10.8% | -0.6% | -3% | 15.1% | -35.3% | 11.7%
OCCCOCc1ccccc1 | 39.8% | 27.4% | 30.9% | 30.3% | 17.5% | 12.2%
c1ccc(CN2COc3c(ccc4c5c(ccc34)CN(Cc3ccccc3)CO5)C2)cc1 | 5% | -10.4% | -37.5% | -14.1% | -19.9% | -9.15%
O=C(Sc1ccccn1)c1ccccc1 | 4.15% | -14.3% | -18.4% | -8.05% | -21.6% | -37.1%
Cc1ccc2ccccc2c1CSc1nc(N)nc2c1ncn2CC(C)C | 37% | 23.6% | 30.7% | 25.6% | 12.9% | 46.5%
CC(=O)Nc1ccc(/C=N/Nc2nc3ccccc3s2)cc1 | -10.3% | -11% | -5% | -50.4% | 1.9% | 31.1%
O=C(O)Cc1ccc2c(c1)C(=O)C(=O)N2 | 18.6% | 18.6% | 7.05% | -8.75% | -18.7% | 15.1%
O=S(=O)(O)c1cc(S(=O)(=O)O)c2c(N=Nc3cccc4ccccc34)c(O)ccc2c1 | 0.8% | -9.25% | -35.5% | -18.1% | -35.9% | 1.55%
C/C(=N\NC(N)=S)c1ccc(C)cc1C | 45.4% | -3.75% | 57% | 25.9% | 7.55% | 59.5%
N#Cc1cc([N+](=O)[O-])ccc1NC(=O)/C(=N\NC(=O)c1ccncc1)C(c1cnc2ccc([N+](=O)[O-])cc2n1)[N+](=O)[O-] (stereo not drawn) | 8.6% | 11.4% | -11.1% | -16.1% | 25.4% | 2.75%
COc1cccc(Nc2nc(N)nc(N)c2N)c1 | -4.2% | -35.8% | -6.3% | 10.1% | -19.6% | 14%
COC(=O)/C=C/C(=O)OC | 9.75% | 14.4% | 19.4% | 9.3% | 9.45% | 6.6%

Structure (SMILES) | growth inhibition [1] | growth inhibition [2] | growth inhibition [3] | growth inhibition [4] | growth inhibition [5] | growth inhibition [6]
CCCn1c(C)nc2c(N)cc(C)cc21 | -5.9% | -2.9% | -6.05% | -44.5% | -1.5% | -0.8%
Cc1[nH]c(=O)nc(CC(O)(c2ccccc2)c2ccccc2)c1-c1ccccc1 | -31.6% | -38.1% | -22% | 14.2% | -6.05% | -26.1%
COc1cc(C(=O)O)ccc1OS(=O)(=O)O | -17.4% | -62.5% | -10.7% | -21.6% | -11% | -31.3%
CCOc1cc2ccc3c4cc(OC)c(OC)cc4cnc3c2cc1OCC | -16.9% | -17.4% | -12.7% | -0.4% | -9.4% | -18.9%
COc1cccc(/C=C/C(=O)c2sc(C(N)=S)nc2C)c1O | 14.2% | 1.7% | 5.2% | 25.9% | -3.75% | 7.6%
CC(C)Cc1ccc(C(C)CC2=CCC(CN(C)C)C2=O)cc1 (stereo not drawn) | 79.2% (active) | 91.5% (active) | 90.2% (active) | 84.4% (active) | 88.7% (active) | 89.3% (active)
COc1ccccc1/C=C(\C)C(=O)O | 10.8% | -15.3% | -6.2% | 0.05% | -11.3% | -16.1%
Cc1ccc2nc(NC(=O)OCc3ccccc3)sc2c1 | 4.1% | 20.1% | -11.8% | 6.95% | 8.6% | 9.65%
CN1C(=O)C(CCCN=C(N)N)NC1=S (stereo not drawn) | -13.7% | -2.4% | -6.65% | -12.2% | -2.45% | -13.6%
O=C(CN1CCOCC1)Nc1cccc(Cl)c1 | 0.5% | -20.1% | -2.6% | -14.8% | 58.3% | -29.1%
CC1(c2ccc(C(O)c3ccccc3)s2)OCCO1 (stereo not drawn) | 1.8% | 7.3% | 10.9% | 12.9% | 11.4% | 15.6%
O=C1C2CCCC3CCCC(C(=O)N1NC1CCCCC1)C32 (stereo not drawn) | 39.4% | 28.6% | 27.9% | 29.7% | 53.4% | 49%
COc1cc(C(=O)O)c(O)c(OC)c1OC | 0.2% | 0.9% | -8.4% | -36.1% | -13% | 3.4%
COc1cc2c3c(c1)[nH]c(=S)n3C(=O)C(c1ccccc1)S2 (stereo not drawn) | -32.5% | 5.8% | -3.5% | 40.6% | 10.1% | -27.8%
O=C(O)c1c(Cl)ccc(F)c1Cl | 9.45% | 1.2% | 4.5% | -11.9% | 11.3% | 8.35%
ClC(Cl)(Cl)c1ccc(C2OCCO2)cc1 | -17.8% | -6.8% | -7.85% | -26.6% | -22% | -0.3%
COC(=O)C(c1ccccc1)C(SCc1ccccc1)c1ccccc1 (stereo not drawn) | 2.85% | 1.15% | -18.9% | 0.95% | -7.15% | 4.7%
CC1(C)/C(=N\NC(N)=O)C2CCC1C2 (stereo not drawn) | -19.9% | -25.6% | 2.65% | -4.05% | -11.6% | -16.9%
CC1(C2(C)Nc3ccccc3O2)Nc2ccccc2O1 (stereo not drawn) | 10.2% | 8.35% | 9.95% | -36.8% | 3.65% | 9.05%
